Assay outcomes deposited in PubChem by Broad Institute.
CD40 NFkB inh = CD40 pathway inhibition in BL2 cells. BL2 NF-kB luciferase reporter, CD40L-induced, 4 h. inhibition, % at 10 µM. 83,000 tested, 0.94% active;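 active = mean inhibition of at least 50% with a set share of replicates also reaching that level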
Of the large screens only hits and unclear results are named; the others gave an inactive call; [ ] = dose if it differs, or a comment. Shown is part of a subset that was picked to be rich in hits.

O=C(C[C@@H]1C[C@@H]2c3cc(NC(=O)c4cccnc4)ccc3O[C@@H]2[C@H](CO)O1)NC1CCCCC1	none
C[C@@H]1CN([C@@H](C)CO)C(=O)c2cccc(NC(=O)CCCCCC(=O)Nc3ccccc3N)c2O[C@@H]1CN(C)S(=O)(=O)c1ccccc1	none
COc1ccc2c3c(n(C)c2c1)[C@H](CO)N(C(=O)Nc1ccc(F)cc1)CC31CCN(C(=O)Nc2ccc(F)cc2F)CC1	CD40 NFkB inh 67.7[25 µM]
Cc1cc(C(=O)COC(=O)c2ccc(Br)o2)c(C)n1C	none
CCC(=O)Nc1ccc2c(c1)OC[C@@H](C)N(Cc1ccccc1)C[C@@H](C)[C@@H](OC)CN(C)C2=O	none
C[C@H](NC(=O)N(C)C[C@@H]1OCc2ccccc2-c2ccccc2C(=O)N([C@@H](C)CO)C[C@H]1C)c1ccccc1	none
C[C@@H]1CN([C@H](C)CO)C(=O)c2c(c3ccccc3n2C)-c2ccccc2CO[C@@H]1CN(C)Cc1cccc(C(F)(F)F)c1	none
CC[C@@H]1C/C=C\C[C@H](c2ccccc2)NC(=O)CCC(=O)N1	none
Cc1noc(/C=C/c2ccccn2)c1[N+](=O)[O-]	CD40 NFkB inh 42.5
O=C(c1ccncc1)N1C[C@@H]2N[C@H](C1)C2c1ccc(/C=C/c2ccccc2)cc1 (some centres undefined)	none
C[C@H](CO)N1C[C@H](C)[C@H](CN(C)S(=O)(=O)c2ccsc2)OCc2ccccc2-c2ccccc2C1=O	none
C[C@@H]1CN([C@@H](C)CO)C(=O)CCCn2nncc2CO[C@H]1CN(C)C(=O)NC1CCCC1	none
COc1ccc2c3c(n(C)c2c1)[C@@H](CO)NCC31CCN(S(=O)(=O)c2cccc(C)c2)CC1	none
O=C(C[C@@H]1CC[C@H]2[C@@H](COC[C@H](O)CN2S(=O)(=O)c2ccc(Cl)cc2)O1)NCCN1CCCCC1	none
c1csc(-c2nc3ccccc3s2)c1	none
COc1cc(C(=O)CCN2CCC(c3ccccc3)C2)cc(OC)c1OC (centres undefined)	CD40 NFkB inh 45
C[C@@H]1CN([C@@H](C)CO)C(=O)c2c(c3ccccc3n2C)-c2ccccc2CO[C@H]1CN(C)Cc1cccc(C(=O)Nc2ccccc2N)c1	CD40 NFkB inh 60[25 µM]
O=C(C1CCOCC1)N1C[C@@H]2[C@H](c3ccccc31)[C@H](CO)N2C(=O)Nc1cccc(F)c1	none
C[C@@H]1CN([C@@H](C)CO)C(=O)Cc2cc(NS(=O)(=O)c3ccc(F)cc3)ccc2O[C@H]1CN(C)Cc1ccc(C(F)(F)F)cc1	CD40 NFkB inh 72
Cc1cc(C)c2c(N)c(C(=O)NN)sc2n1	none
COc1ccc(C(=O)/C=C/Sc2nc3ccccc3o2)cc1	CD40 NFkB inh 75.2
c1ccc(C(O[C@@H]2CCCN(CCc3ccc4c(c3)OCO4)C2)c2ccccc2)cc1	none
O=C(c1ccccc1)N1CC[C@@H]2[C@H]1c1cc(-c3ccccc3F)ccc1N[C@@H]2CO	none
N#CCSc1nc2ccccc2o1	none
O=C(Nc1ccccc1F)N1CCCCN2[C@H](C1)[C@@H](c1ccc(C#Cc3cccnc3)cc1)[C@@H]2CO	none
O=C([C@H]1[C@H](CO)[C@H]2Cn3c(cccc3=O)[C@@H]1N2S(=O)(=O)c1ccccc1F)N1CCCCC1	none
COc1ccc2c3c([nH]c2c1)[C@@H](CO)N(C(=O)Nc1ccc(F)cc1)CC31CN(Cc2cc(F)ccc2F)C1	none
CN(C)C(=O)[C@@H]1[C@@H](CO)[C@@H]2Cn3c(ccc(C4=CCCC4)c3=O)[C@H]1N2CCC(F)(F)F	none
O=C(Nc1cccc(Cl)c1)N1C[C@@H]2[C@H](c3ccccc31)[C@H](CO)N2C(=O)c1ccncc1	none
COc1ccc(C(=O)NCC(=O)NCCc2c[nH]c3ccccc23)cc1OC	none
C[C@@H](NC(=O)[C@H]1[C@H](CO)[C@H]2Cn3c(ccc(C4=CCCC4)c3=O)[C@@H]1N2C(=O)C1CC1)c1ccccc1	none
CC=Cc1ccc2n(c1=O)C[C@@H]1[C@@H](CO)[C@H](C(=O)N[C@H](C)c3ccccc3)[C@H]2N1Cc1cncnc1 (mixture of isomers)	none
O=C(NC1CCCCC1)[C@H]1[C@H](CO)[C@H]2Cn3c(cccc3=O)[C@H]2N1C(=O)CC1CC1	none
CC(C)C#Cc1ccc([C@H]2[C@H]3CN(S(=O)(=O)c4ccccc4)CC(=O)N3[C@H]2CO)cc1	none
CCCNC(=O)N1CC2(C1)CN(C(=O)Nc1ccc(F)cc1)[C@@H](CO)c1[nH]c3cc(OC)ccc3c12	none
COC(=O)N(C)C[C@H]1OCc2ccccc2-c2ccccc2C(=O)N([C@H](C)CO)C[C@@H]1C	none
Cn1cnc([N+](=O)[O-])c1Oc1cccc2ccccc12	none
O=C(C[C@@H]1CC[C@H]2[C@@H](COC[C@@H](O)CN2Cc2cc(F)ccc2F)O1)NCc1ccc(Oc2ccccc2)cc1	CD40 NFkB inh 51[25 µM]
N#Cc1cccc(-c2ccc(C3[C@@H]4CN(S(=O)(=O)c5ccc(F)cc5)C[C@H]3N4)cc2)c1 (some centres undefined)	none
O=C(Nc1ccc(F)cc1)N1C[C@@H]2N[C@H](C1)C2c1ccc(-c2ccccc2F)cc1 (some centres undefined)	none
COc1ccc(S(=O)(=O)Nc2ccc3c(c2)C(=O)N([C@@H](C)CO)C[C@H](C)[C@@H](CN(C)Cc2ccc(C(F)(F)F)cc2)OCCCC[C@H](C)O3)cc1	none
C[C@H]1CN([C@@H](C)CO)C(=O)c2cc(C#CCc3ccccc3)cnc2O[C@H]1CN(C)C(=O)C1CCOCC1	none
COc1cccc(C(=O)Nc2ccc3c(c2)C(=O)N(C)C[C@@H](OC)[C@H](C)CN(C(=O)C2CCCC2)[C@@H](C)CO3)c1	none
COc1ccc(S(=O)(=O)N(Cc2cccnc2)Cc2cc3ccccc3[nH]c2=O)cc1	none
CC(=O)OC1CCC2(C)C(CCC3C4CC=C(C(C)=O)C4(C)OC(=O)CC32)C1 (centres undefined)	CD40 NFkB inh 98
Nc1nc(N)c2cc(Sc3cccc(C(F)(F)F)c3)ccc2n1	none
N#Cc1cccc(-c2ccc(C3[C@@H]4CN(S(=O)(=O)c5ccccc5F)C[C@H]3N4)cc2)c1 (some centres undefined)	none
CNC(=S)NN=C(C)CCCC(C)=NNC(=S)NC	CD40 NFkB inh 71.2
O=C(C[C@@H]1CC[C@@H]2[C@H](COC[C@H](O)CN2Cc2cc(F)ccc2F)O1)NCc1ccc(Oc2ccccc2)cc1	CD40 NFkB inh 63[25 µM]
O=C(Nc1ccc(N2CCOCC2)cc1)c1cnccn1	CD40 NFkB inh 81.3
CC(C)C1C(=O)N(S(C)(=O)=O)[C@@H]2CCN(C(=O)/C=C/CN3CCCCC3)[C@@H]12 (some centres undefined)	none
O=C(c1cccnc1)N1C[C@H]2[C@@H](c3ccccc31)[C@@H](CO)N2C(=O)C1CCCCC1	none
Cc1ccc2ncccc2c1[N+](=O)[O-]	none
CCC(=O)N1[C@H](CN(C)C(C)=O)[C@@H](c2ccc(-c3cccc(F)c3)cc2)[C@@H]1CO	none
CC(=O)Nc1ccc(S(=O)(=O)CC(=O)CS(=O)(=O)c2ccc(NC(C)=O)cc2)cc1	none
Cc1cc(N)c(C)c([N+](=O)[O-])c1C	none
C[C@@H]1CN([C@H](C)CO)C(=O)c2ccccc2-c2ccccc2CO[C@@H]1CN(C)Cc1ccc(-c2ccccc2)cc1	none
CO[C@H](CN(C)C(=O)c1cnccn1)[C@H](C)CN([C@@H](C)CO)S(=O)(=O)c1ccccc1	none
O=S(=O)(Cc1ccccc1)N1[C@H](CO)[C@@H](c2ccccc2)C12CN(CCC(F)(F)F)C2	none
N#C/C(=C\c1ccc(O)c(O)c1)C(=O)NC1CCC(CC2CCC(NC(=O)/C(C#N)=C/c3ccc(O)c(O)c3)CC2)CC1 (centres undefined)	none
CC(=O)N1[C@H](C(=O)NCc2ccccc2Cl)[C@@H](CO)[C@@H]2Cn3c(ccc(-c4ccncc4)c3=O)[C@@H]21	none
COC(=O)[C@@H]1[C@@H](CO)[C@@H]2Cn3c(ccc(-c4cccnc4)c3=O)[C@@H]2N1Cc1cccc(F)c1	none
Cc1cnc(NC(=O)c2cc3c(s2)CCCC3)s1	CD40 NFkB inh 65
C[C@H]1CN([C@@H](C)CO)C(=O)Cc2cc(NS(=O)(=O)c3ccc(F)cc3)ccc2O[C@@H]1CN(C)Cc1ccncc1	none
C[C@H]1CN(C)C(=O)c2cccc([N+](=O)[O-])c2O[C@@H]1CN(C)C(=O)OC(C)(C)C	none
COc1ccc(S(=O)(=O)Nc2ccc3c(c2)C(=O)N([C@H](C)CO)C[C@H](C)[C@@H](CN(C)Cc2ccc(C(F)(F)F)cc2)OCCCC[C@@H](C)O3)cc1	CD40 NFkB inh 53[25 µM]
O=C(C1CCCC1)N1CC(=O)N2[C@@H](CO)[C@@H](c3ccc(-c4ccccc4F)cc3)[C@@H]2C1	none
